Source: PubChem BioAssay (several laboratories)
GDH-TPI inh – GDH-TPI coupled enzyme inhibition counter-screen; AID 588335; GDH-TPI coupled enzyme counterscreen, NADH absorbance; inhibition, % at 4.8 µM; actives 1.2% (n = 360,000); in the data active means inhibition above about 30%
BioA inh – inhibitors of Mycobacterium tuberculosis BioA enzyme; inhibition, % at 9.99 µM; purified M. tuberculosis BioA enzyme, plate reader; actives 0.096% (n = 360,000); in the data active means inhibition above about 40%
FBA Mtb inh – inhibitors of M. tuberculosis fructose-bisphosphate aldolase. P9WQA3. purified M. tuberculosis FBA, fluorescence read-out. inhibition, % at 1 µM. actives 2.3% (n = 360,000). AID 588726; in the data active means inhibition above about 27%
Target sequence (P9WQA3 whole entry, looked up): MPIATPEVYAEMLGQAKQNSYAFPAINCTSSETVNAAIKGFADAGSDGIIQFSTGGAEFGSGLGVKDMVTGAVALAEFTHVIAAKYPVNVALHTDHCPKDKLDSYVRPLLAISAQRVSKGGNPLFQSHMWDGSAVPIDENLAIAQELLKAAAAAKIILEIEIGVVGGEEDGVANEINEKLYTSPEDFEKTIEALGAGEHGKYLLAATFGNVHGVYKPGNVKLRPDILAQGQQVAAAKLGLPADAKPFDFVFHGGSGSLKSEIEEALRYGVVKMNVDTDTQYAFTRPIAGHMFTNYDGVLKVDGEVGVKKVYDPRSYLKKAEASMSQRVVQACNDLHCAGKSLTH
Vc quorum ag – inducers of Vibrio cholerae quorum light production without autoinducers. V. cholerae BH1578 lux reporter, luminescence, 6 h. activation, % at 18.7 µM. actives 0.16% (n = 350,000); in the data active means activation mostly above about 9.7%, no sharp cut-off
Each line names hits and unclear results; the compound was inactive in the other large screens. An excerpt weighted towards active compounds, which were near 3% of everything screened.

COC(=O)N/N=C/c1ccc(-c2ccc(Cl)cc2Cl)o1	GDH-TPI inh 33.7
CS(=O)(=O)Nc1cccc(C2=NN(C(=O)CCC(=O)O)C(c3cccs3)C2)c1 (configuration not stated)	none
Cc1ccc(S(=O)(=O)NCC[C@H]2CC[C@@H](NC(=O)CCN3CCCCC3)[C@H](CO)O2)cc1	none (no result: GDH-TPI inh, FBA Mtb inh, Vc quorum ag)
CSc1ccc(/C=C(\NC(=O)c2ccco2)C(=O)N2CCCCC2)cc1	GDH-TPI inh 37
CCn1c2ccccc2c2cc(N)ccc21	none
O=C(COc1ccc2c3c(c(=O)oc2c1)CCC3)N1CCCC1	none
N#C/C(=C\c1cccs1)C(=O)NCc1cccnc1	GDH-TPI inh 35.8 (no result: BioA inh)
O=C(C[C@H]1C=C[C@@H](NC(=O)C2CC2)[C@@H](CO)O1)NCCCN1CCOCC1	none (no result: GDH-TPI inh, FBA Mtb inh, Vc quorum ag)
C[C@@H]1CN([C@H](C)CO)S(=O)(=O)c2ccc(C#CC3(O)CCCC3)cc2O[C@H]1CN(C)C(=O)Cc1cccnc1	none (no result: GDH-TPI inh, FBA Mtb inh, Vc quorum ag)
O=C(CSc1nnc2n1CCCN2)c1ccc(Cl)cc1	Vc quorum ag 32
COc1ccc(OC)c(N2CC(O)=C(c3nc4ccccc4s3)C2=N)c1	GDH-TPI inh 36
Cc1noc(C)c1S(=O)(=O)Nc1ccc2c(c1)C(=O)N([C@@H](C)CO)C[C@H](C)[C@H](CN(C)S(C)(=O)=O)OCCCC[C@@H](C)O2	none (no result: GDH-TPI inh, FBA Mtb inh, Vc quorum ag)
Cc1ccc(S(=O)(=O)N(C)C[C@H]2Oc3ccc(NS(=O)(=O)c4c(C)noc4C)cc3CC(=O)N([C@@H](C)CO)C[C@@H]2C)cc1	none (no result: GDH-TPI inh, FBA Mtb inh, Vc quorum ag)
COc1ccccc1-c1nc(C#N)c(N2CCCCCC2)o1	FBA Mtb inh active
CNc1cncc(-c2ccc(F)c(F)c2)n1	FBA Mtb inh 168
C[C@@H]1CN([C@H](C)CO)C(=O)c2cc(NC(=O)CCC(F)(F)F)ccc2O[C@@H](C)CCCCO[C@H]1CN(C)C(=O)c1ccccc1	none (no result: GDH-TPI inh, FBA Mtb inh, Vc quorum ag)
Cc1c(N=Cc2nc3ccccc3n2C)c(=O)n(-c2ccccc2)n1C	GDH-TPI inh 43
CO[C@H]1CN(C)C(=O)c2cc(NS(=O)(=O)Cc3ccccc3)ccc2OC[C@@H](C)NC[C@@H]1C	none (no result: GDH-TPI inh, FBA Mtb inh, Vc quorum ag)
COc1ccc(OC)c(NC(=O)C2=C(C)Nc3ncnn3C2c2cccs2)c1 (configuration not stated)	Vc quorum ag active
CCCN1[C@@H]2c3ccc(-c4ccccc4OC)c(=O)n3C[C@@H]2[C@@H](CO)[C@@H]1C(=O)Nc1nccs1	none (no result: GDH-TPI inh, FBA Mtb inh, Vc quorum ag)
CO[C@H]1CC[C@H]2CCOc3ccc(C#N)cc3C(=O)N(C)C[C@H](OC)[C@@H](C)C(=O)N(C)C[C@H]1O2	none (no result: GDH-TPI inh, FBA Mtb inh, Vc quorum ag)
N#C/C(=C\c1ccc[nH]1)C(=O)NC1CC1	GDH-TPI inh 31.9
CCCCN(CC)CCCNC(=O)c1cc2c(-c3ccc(OC)c(OC)c3)nn(C)c2s1	none
Cc1noc(C)c1S(=O)(=O)Nc1ccc2c(c1)CC(=O)N([C@H](C)CO)C[C@@H](C)[C@H](CN(C)C)O2	none (no result: GDH-TPI inh, FBA Mtb inh, Vc quorum ag)
CCS(=O)(=O)c1nc(S(=O)(=O)c2ccc(C)cc2)c(N2CCCC2)s1	GDH-TPI inh 34
Cc1noc(C)c1NC(=O)NCC[C@@H]1CC[C@H](NC(=O)Nc2cccc(F)c2)[C@@H](CO)O1	none (no result: GDH-TPI inh, FBA Mtb inh, Vc quorum ag)
Cc1cccn2c(=O)c3cc(C(=O)NCCN4CCOCC4)n(C)c3nc12	FBA Mtb inh 121
CCc1cc(=O)oc2cc(C)cc(OC(=O)c3ccco3)c12	none
O=c1c2ccccc2nc(/C=C/c2cccnc2)n1CCc1ccccc1	GDH-TPI inh 37
NS(=O)(=O)c1ccc(NC(=S)NC(=O)/C=C/c2cccs2)cc1	none (no result: BioA inh)
C[C@H](CO)N1C[C@H](C)[C@H](CN(C)S(=O)(=O)c2ccccc2F)Oc2ncc(C#Cc3cccnc3)cc2C1=O	none (no result: GDH-TPI inh, FBA Mtb inh, Vc quorum ag)
COc1ccc(C=NNC(=S)NN=Cc2ccc(OC)c(OC)c2)cc1OC	GDH-TPI inh 63.8
CCOC(=O)c1cc(=O)n(Cc2ccccc2C)c2ccccc12	none
COC(=O)C1=C(SC)N(c2ccc(OC)cc2)C(c2ccccc2)CC1=O (configuration not stated)	GDH-TPI inh 33.3
Cc1c(C)c2ccc(OC(C)C(=O)NC3CC(C)(C)NC(C)(C)C3)cc2oc1=O (configuration not stated)	FBA Mtb inh 123.4
O=C(N/N=C/c1ccc(O)cc1O)/C(=C/c1ccccc1)CCO	GDH-TPI inh 41.1
C[C@@H]1CN([C@@H](C)CO)C(=O)c2cc(NC(=O)Nc3ccc4c(c3)OCO4)ccc2O[C@H]1CN(C)Cc1ccc(Oc2ccccc2)cc1	none (no result: GDH-TPI inh, FBA Mtb inh, Vc quorum ag)
COc1ccc(/C=C/C(=O)O)cc1	none
CCn1c(COc2ccc(C)cc2)nnc1SCC(=O)Nc1cc(OC)ccc1OC	Vc quorum ag 29
c1ccc2c(c1)[nH]c1c(N3CCCC3)ncnc12	none
CC(C)C(=O)Nc1ccc2c(c1)C(=O)N(C)[C@@H]1CC[C@H](CC(=O)Nc3ccccc3)O[C@H]1CO2	none (no result: GDH-TPI inh, FBA Mtb inh, Vc quorum ag)
O=C(Nc1ccc(O)cc1)/C(=C\c1ccncc1)NC(=O)c1ccccc1	none
CCCCN1Cc2c(nc3cc(-c4ccco4)[nH]n3c2=O)C1=O	FBA Mtb inh 142.5
Cc1noc(C)c1NC(=O)N(C)C[C@H]1Oc2ccc(NC(=O)CCN3CCOCC3)cc2CC(=O)N([C@@H](C)CO)C[C@@H]1C	none (no result: GDH-TPI inh, FBA Mtb inh, Vc quorum ag)
Cc1cc(OCC(=O)N2CCC(C(=O)O)(c3ccccc3)CC2)c2c(C)cc(=O)oc2c1	none
C[C@H]1CN([C@@H](C)CO)C(=O)c2cc(NC(=O)Nc3ccc4c(c3)OCO4)ccc2O[C@@H]1CN(C)Cc1ccc(-c2ccccc2)cc1	none (no result: GDH-TPI inh, FBA Mtb inh, Vc quorum ag)
CC(=O)N(C)C[C@H]1Oc2ncc(C3=CCCC3)cc2C(=O)N([C@H](C)CO)C[C@@H]1C	none (no result: GDH-TPI inh, FBA Mtb inh, Vc quorum ag)
CCC1CCCCN1C(=O)COc1ccc2c3c(c(=O)oc2c1)CCC3 (configuration not stated)	none
COc1cc(/C=N/NC(=O)c2ccc([N+](=O)[O-])cc2Cl)cc(Br)c1O	GDH-TPI inh 42
CC(C)N1CCC(=NNC(=O)c2ccccc2[N+](=O)[O-])CC1	FBA Mtb inh active (no result: BioA inh)
CN(C)c1ccc(/C=N/NC(N)=S)cc1[N+](=O)[O-]	GDH-TPI inh 42.6 (no result: BioA inh)
CCN(CC)c1ccc(/C=N/NC(=O)c2ccoc2C)c(O)c1	GDH-TPI inh 37.2
COc1ccc(/C=C2\Sc3ccc(C(=O)NCc4cccnc4)cc3N(C)C2=O)cc1OC	GDH-TPI inh 34.6
Cc1ccc(S(=O)(=O)Nc2ccc3c(c2)CC(=O)N([C@@H](C)CO)C[C@@H](C)[C@@H](CN(C)CC2CCCCC2)O3)cc1	none (no result: GDH-TPI inh, FBA Mtb inh, Vc quorum ag)
O=C(C[C@H]1C[C@H]2c3cc(NC(=O)Cc4ccncc4)ccc3O[C@H]2[C@@H](CO)O1)NCc1cccnc1	none (no result: GDH-TPI inh, FBA Mtb inh, Vc quorum ag)
c1cc(-c2ccc(N3CCOCC3)cc2)n2ccnc2c1	FBA Mtb inh active
CCCNC(=O)N(C)C[C@H]1Oc2ncc(-c3ccc(OC)cc3)cc2C(=O)N([C@H](C)CO)C[C@@H]1C	none (no result: GDH-TPI inh, FBA Mtb inh, Vc quorum ag)
COC(=O)c1c(N)n(CCCN2CCOCC2)c2nc3ccccc3nc12	FBA Mtb inh 157.8
C/C(=N\NC(=O)c1ccc(NS(=O)(=O)c2cccs2)cc1)c1cccs1	none
COc1cccc(C(=O)Oc2ccccc2/C=C\C(=O)c2cc3ccccc3o2)c1	GDH-TPI inh 31
CC1CCCCC1NC(=O)NC(=O)COC(=O)c1nccnc1N (configuration not stated)	FBA Mtb inh 118.4
